According to the supplement of paper PMC10849652:
Of roughly 8,800 targets only a part is listed; those with a hit were picked by preference. About 0.5% of all pairs of compound and target were hits.

How the values were obtained:
Assay in all cases: log2 fold change, soluble protein after heating vs DMSO (PISA); higher = thermal stabilisation; K562 lysate, 10 uM; active = over 0.2 and 3.5 SD of the protein, either way, in both replicates (recomputed)
ibrutinib = compound: C=CC(=O)N1CCC[C@@H](n2nc(-c3ccc(Oc4ccccc4)cc3)c3c(N)ncnc32)C1 [ibrutinib]
How it was run: (§1)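 Pellets of K562 cells were dounce-homogenised in PBS pH 7.4 with 1 mM MgCl2, and the crude extract was held at 1 mg/mL protein for a 30 min treatment with 10 μM compound. Aliquots were heated for 3 min over 48°C-58°C and pooled before NP-40 was added to 0.5% at 4°C. The supernatant from 21,000xg for 90 min was quantified by TMTpro 16plex LC-MS/MS with channel sums equalised. Values are reported from duplicates as log-two fold change in thermal stability relative to solvent controls.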

[1] = compound: CC(=O)c1cnc2ccc(-c3cc(Cl)c(O)c(Cl)c3)nc2c1N[C@H]1CC[C@H](CN(C)C)CC1
How it was run: as §1

ralimetinib = compound: CC(C)(C)Cn1c(N)nc2ccc(-c3[nH]c(C(C)(C)C)nc3-c3ccc(F)cc3)nc21 [ralimetinib]
How it was run: as §1

[2] = compound: CC(C)(O)CC(=O)NCCn1ccc2ncnc(Nc3ccc(Oc4cccc(C(F)(F)F)c4)c(Cl)c3)c21
How it was run: as §1

[3] = compound: CC(C)C1=C2N=C(C=C(N2N=C1)NCC3=CC=CC=C3)NCCCCCCN
How it was run: as §1

[4] = compound: CC1=C(C(CC(=O)N1)C2=CC=C(C=C2)C(F)(F)F)C(=O)NC3=C(C=C4C(=C3)C=NN4)F
How it was run: as §1

[5] = compound: CC1=C(C2=C(C=C1)C(=O)C3=CC=CC=C3N2CCCN)C
How it was run: as §1

[6] = compound: CC1=C(C=C(C=C1)NC(=O)C2=CC(=CC=C2)C(C)(C)C#N)NC3=CC4=C(C=C3)N=CN(C4=O)C
How it was run: as §1

[7] = compound: CC1=C(C=C(C=C1)NC(=O)C2=CC(=CC=C2)N(C)C)NC(=O)C3=CC=C(C=C3)O
How it was run: as §1

[8] = compound: CC1=CC=C(C=C1)SC2=C3C=C(SC3=CN=C2)C(=O)N
How it was run: as §1

Measured: log2 fold change

SAMHD1 (UniProt Q9Y3Z3)
UniProt Q9Y3Z3, sequence (Q9Y3Z3 whole entry, looked up): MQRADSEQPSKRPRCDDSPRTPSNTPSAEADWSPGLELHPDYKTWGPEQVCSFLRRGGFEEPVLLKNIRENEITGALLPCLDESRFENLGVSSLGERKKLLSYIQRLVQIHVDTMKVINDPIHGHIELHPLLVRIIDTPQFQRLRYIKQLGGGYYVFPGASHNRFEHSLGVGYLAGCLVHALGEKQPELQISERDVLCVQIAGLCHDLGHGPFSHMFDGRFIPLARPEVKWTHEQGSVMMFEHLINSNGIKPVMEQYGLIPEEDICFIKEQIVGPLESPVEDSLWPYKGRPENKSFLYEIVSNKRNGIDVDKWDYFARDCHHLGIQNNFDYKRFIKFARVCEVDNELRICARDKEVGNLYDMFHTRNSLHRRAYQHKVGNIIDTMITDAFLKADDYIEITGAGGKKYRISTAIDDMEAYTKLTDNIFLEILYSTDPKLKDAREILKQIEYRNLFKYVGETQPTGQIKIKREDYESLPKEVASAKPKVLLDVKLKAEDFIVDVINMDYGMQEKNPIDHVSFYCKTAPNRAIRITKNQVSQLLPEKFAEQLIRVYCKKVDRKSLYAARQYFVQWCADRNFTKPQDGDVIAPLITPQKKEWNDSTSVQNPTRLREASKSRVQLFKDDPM
inactive: ibrutinib -0.009 | [1] -0.022 | ralimetinib 0.056 | [2] -0.004 | [3] -0.002 | [4] 0.003 | [5] -0.017 | [6] 0.006 | [7] 0.067 | [8] -0.003

RAB27A (UniProt P51159)
UniProt P51159, sequence (P51159 whole entry, looked up): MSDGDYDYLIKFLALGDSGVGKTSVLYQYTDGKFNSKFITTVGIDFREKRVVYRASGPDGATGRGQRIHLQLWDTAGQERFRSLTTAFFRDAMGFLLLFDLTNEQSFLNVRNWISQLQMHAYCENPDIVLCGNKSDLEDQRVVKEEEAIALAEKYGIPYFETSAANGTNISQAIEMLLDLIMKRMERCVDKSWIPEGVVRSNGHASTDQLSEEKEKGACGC
inactive: ibrutinib -0.011 | [1] -0.035 | ralimetinib 0.074 | [2] 0.033 | [3] -0.054 | [4] -0.044 | [5] 0.047 | [6] -0.057 | [7] 0.006 | [8] -0.026

SBF1 isoform 4 (UniProt O95248)
UniProt O95248, sequence (O95248 whole entry, looked up): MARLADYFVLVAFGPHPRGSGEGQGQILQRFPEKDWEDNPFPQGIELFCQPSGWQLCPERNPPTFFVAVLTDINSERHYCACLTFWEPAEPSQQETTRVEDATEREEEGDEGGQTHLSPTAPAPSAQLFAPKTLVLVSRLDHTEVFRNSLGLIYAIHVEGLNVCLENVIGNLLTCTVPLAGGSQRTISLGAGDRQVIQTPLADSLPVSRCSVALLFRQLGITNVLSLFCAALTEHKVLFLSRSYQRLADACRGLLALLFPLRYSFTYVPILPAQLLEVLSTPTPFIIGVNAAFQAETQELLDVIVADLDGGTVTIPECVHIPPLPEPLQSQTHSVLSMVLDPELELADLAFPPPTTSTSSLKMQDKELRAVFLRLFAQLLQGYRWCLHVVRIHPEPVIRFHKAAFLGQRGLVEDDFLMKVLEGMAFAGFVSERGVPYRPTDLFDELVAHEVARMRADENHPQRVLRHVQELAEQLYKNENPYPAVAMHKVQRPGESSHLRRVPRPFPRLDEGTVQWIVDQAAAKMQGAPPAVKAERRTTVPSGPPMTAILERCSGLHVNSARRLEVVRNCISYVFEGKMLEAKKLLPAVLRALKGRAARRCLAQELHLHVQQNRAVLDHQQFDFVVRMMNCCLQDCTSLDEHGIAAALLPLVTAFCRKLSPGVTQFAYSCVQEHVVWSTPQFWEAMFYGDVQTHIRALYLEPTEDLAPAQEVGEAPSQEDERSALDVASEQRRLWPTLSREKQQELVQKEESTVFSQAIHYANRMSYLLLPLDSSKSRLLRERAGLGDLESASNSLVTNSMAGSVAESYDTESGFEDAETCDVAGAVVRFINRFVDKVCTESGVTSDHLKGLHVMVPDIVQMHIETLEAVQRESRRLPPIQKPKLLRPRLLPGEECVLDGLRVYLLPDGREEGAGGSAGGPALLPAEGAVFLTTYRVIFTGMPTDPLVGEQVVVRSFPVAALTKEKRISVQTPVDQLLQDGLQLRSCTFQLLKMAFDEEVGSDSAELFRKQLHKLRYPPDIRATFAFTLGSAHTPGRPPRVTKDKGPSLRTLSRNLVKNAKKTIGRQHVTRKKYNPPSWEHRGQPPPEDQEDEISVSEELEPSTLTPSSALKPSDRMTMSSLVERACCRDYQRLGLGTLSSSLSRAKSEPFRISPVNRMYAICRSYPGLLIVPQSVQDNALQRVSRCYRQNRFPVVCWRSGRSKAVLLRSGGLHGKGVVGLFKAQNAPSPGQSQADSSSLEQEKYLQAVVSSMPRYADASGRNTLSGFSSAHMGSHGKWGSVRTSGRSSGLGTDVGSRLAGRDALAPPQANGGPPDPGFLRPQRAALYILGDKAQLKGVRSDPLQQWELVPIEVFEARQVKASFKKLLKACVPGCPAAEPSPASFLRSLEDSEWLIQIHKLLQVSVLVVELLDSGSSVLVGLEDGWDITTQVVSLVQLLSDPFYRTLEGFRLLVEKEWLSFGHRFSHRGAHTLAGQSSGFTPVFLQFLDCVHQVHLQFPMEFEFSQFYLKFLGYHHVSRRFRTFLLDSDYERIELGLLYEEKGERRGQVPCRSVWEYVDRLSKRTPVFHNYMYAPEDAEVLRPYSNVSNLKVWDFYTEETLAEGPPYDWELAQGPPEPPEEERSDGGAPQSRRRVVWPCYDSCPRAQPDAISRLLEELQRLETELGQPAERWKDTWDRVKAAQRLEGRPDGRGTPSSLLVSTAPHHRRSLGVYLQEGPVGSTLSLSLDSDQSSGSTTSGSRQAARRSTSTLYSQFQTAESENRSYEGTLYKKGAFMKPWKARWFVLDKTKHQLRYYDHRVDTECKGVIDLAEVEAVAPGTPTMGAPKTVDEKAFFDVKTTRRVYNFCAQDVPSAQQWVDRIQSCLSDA
inactive: ibrutinib 0.086 | [1] 0.116 | ralimetinib 0 | [2] -0.021 | [3] -0.079 | [4] 0.045 | [5] -0.039 | [6] -0.012 | [7] 0.054 | [8] 0.079

RDX (UniProt P35241)
inactive: ibrutinib -0.051 | [1] 0 | ralimetinib -0.003 | [2] 0.002 | [3] 0.012 | [4] -0.016 | [5] -0.011 | [6] -0.021 | [7] -0.002 | [8] -0.004

RPL36AL (UniProt Q969Q0)
inactive: ibrutinib -0.038 | [1] 0.004 | ralimetinib -0.018 | [2] 0.088 | [3] -0.004 | [4] -0.001 | [5] 0.068 | [6] -0.038 | [7] 0.013 | [8] 0.052

SEC13 isoform 3 (UniProt P55735)
inactive: ibrutinib -0.084 | [1] -0.025 | ralimetinib 0.024 | [2] -0.01 | [3] -0.015 | [4] -0.005 | [5] 0.034 | [6] -0.032 | [7] 0.031 | [8] -0.014

RPS6KB1 (UniProt P23443)
UniProt P23443, sequence (P23443 whole entry, looked up): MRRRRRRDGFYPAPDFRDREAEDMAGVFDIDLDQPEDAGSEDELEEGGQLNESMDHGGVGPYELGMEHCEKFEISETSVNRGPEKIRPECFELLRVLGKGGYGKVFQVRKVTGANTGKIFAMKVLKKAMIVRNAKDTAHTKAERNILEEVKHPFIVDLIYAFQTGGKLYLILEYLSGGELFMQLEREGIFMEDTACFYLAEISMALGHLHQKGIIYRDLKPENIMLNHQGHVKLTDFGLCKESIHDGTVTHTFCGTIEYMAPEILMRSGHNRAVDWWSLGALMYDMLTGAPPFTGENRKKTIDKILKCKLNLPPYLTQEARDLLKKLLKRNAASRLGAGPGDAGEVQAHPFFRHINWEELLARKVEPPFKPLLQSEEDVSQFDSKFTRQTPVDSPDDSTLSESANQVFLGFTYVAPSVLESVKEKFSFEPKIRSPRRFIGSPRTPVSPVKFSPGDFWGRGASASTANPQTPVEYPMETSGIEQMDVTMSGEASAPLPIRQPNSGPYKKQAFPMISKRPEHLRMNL
active: [1] 0.355
inactive: ibrutinib 0.024 | ralimetinib 0.026 | [2] 0.007 | [3] -0.027 | [4] 0 | [5] 0.01 | [6] -0.029 | [7] -0.01 | [8] -0.001

RIPK1 (UniProt Q13546)
UniProt Q13546, sequence (Q13546 whole entry, looked up): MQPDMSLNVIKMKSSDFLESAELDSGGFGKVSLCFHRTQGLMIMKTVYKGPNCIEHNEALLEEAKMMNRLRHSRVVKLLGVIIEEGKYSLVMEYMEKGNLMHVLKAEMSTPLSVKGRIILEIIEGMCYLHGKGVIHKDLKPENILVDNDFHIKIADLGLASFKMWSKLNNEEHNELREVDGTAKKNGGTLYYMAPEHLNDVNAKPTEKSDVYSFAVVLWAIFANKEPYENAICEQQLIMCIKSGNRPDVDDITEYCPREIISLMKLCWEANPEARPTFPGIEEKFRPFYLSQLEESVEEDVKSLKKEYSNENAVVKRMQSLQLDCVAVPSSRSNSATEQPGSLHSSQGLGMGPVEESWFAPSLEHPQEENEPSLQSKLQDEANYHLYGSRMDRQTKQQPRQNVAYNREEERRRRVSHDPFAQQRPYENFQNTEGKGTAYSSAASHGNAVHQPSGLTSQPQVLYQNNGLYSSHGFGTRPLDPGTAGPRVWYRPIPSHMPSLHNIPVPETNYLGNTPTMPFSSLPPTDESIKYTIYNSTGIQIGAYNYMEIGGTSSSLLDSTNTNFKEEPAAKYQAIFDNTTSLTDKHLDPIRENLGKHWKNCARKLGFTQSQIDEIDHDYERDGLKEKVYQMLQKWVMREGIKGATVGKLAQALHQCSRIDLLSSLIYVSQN
inactive: ibrutinib -0.02 | [1] -0.025 | ralimetinib -0.009 | [2] -0.011 | [3] 0.018 | [4] 0.001 | [5] -0.013 | [6] 0.001 | [7] -0.02 | [8] 0.003

RBM22 (UniProt Q9NW64)
inactive: ibrutinib 0.01 | [1] -0.007 | ralimetinib -0.03 | [2] -0.044 | [3] -0.033 | [4] 0.009 | [5] -0.014 | [6] 0.043 | [7] -0.01 | [8] -0.006

RNPS1 (UniProt Q15287)
UniProt Q15287, sequence (Q15287 whole entry, looked up): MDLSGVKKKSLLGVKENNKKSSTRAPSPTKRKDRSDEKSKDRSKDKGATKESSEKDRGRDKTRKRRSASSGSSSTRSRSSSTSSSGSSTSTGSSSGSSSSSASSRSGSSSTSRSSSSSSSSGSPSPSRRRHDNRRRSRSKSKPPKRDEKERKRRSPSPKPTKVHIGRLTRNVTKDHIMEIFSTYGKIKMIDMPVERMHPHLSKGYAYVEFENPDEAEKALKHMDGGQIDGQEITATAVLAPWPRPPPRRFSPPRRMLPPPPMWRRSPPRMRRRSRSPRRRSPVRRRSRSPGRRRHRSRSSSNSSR
inactive: ibrutinib 0.04 | [1] 0.042 | ralimetinib 0.007 | [2] 0.006 | [3] 0.005 | [4] 0.138 | [5] 0.003 | [6] -0.057 | [7] -0.032 | [8] -0.032

RSU1 (UniProt Q15404)
inactive: ibrutinib 0 | [1] 0.005 | ralimetinib -0.005 | [2] -0.02 | [3] 0.005 | [4] 0.019 | [5] -0.022 | [6] -0.017 | [7] -0.027 | [8] -0.012

RAB6D (UniProt Q53S08)
UniProt Q53S08, sequence (Q53S08 whole entry, looked up): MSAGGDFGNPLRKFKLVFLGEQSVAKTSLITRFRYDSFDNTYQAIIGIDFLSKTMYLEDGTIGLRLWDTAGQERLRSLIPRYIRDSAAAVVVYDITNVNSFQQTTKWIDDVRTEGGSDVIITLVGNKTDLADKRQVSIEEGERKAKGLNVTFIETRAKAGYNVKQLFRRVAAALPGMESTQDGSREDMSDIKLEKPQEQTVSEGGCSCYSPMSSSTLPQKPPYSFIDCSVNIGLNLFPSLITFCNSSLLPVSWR
inactive: ibrutinib 0 | [1] 0.013 | ralimetinib -0.011 | [2] -0.087 | [3] 0.014 | [4] -0.113 | [5] -0.057 | [6] 0.009 | [7] 0.009 | [8] -0.026

SCD (UniProt O00767)
inactive: ibrutinib -0.06 | [1] -0.053 | ralimetinib 0.059 | [2] -0.009 | [3] -0.052 | [4] 0.032 | [5] 0.047 | [6] 0.02 | [7] -0.085 | [8] -0.128

RPN2 (UniProt P04844)
inactive: ibrutinib -0.008 | [1] 0.014 | ralimetinib -0.004 | [2] -0.035 | [3] -0.021 | [4] 0.008 | [5] 0.021 | [6] -0.011 | [7] -0.015 | [8] -0.017

SEC62 (UniProt Q99442)
UniProt Q99442, sequence (Q99442 whole entry, looked up): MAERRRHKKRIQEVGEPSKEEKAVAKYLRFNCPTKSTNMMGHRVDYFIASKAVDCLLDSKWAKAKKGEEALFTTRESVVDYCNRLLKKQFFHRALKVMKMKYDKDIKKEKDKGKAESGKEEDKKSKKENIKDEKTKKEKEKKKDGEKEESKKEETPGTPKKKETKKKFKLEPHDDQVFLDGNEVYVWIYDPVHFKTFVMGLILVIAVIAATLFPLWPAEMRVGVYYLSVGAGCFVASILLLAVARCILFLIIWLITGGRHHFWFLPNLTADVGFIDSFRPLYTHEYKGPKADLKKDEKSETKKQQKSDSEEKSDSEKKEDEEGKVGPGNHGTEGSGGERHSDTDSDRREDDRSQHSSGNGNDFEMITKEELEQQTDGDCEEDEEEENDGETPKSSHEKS
inactive: ibrutinib 0.002 | [1] -0.027 | ralimetinib -0.032 | [2] -0.058 | [3] 0.02 | [4] 0.013 | [5] -0.006 | [6] 0.022 | [7] 0.002 | [8] -0.015
